{"source": "paper PMC9911399", "about": "“Two distinct binding modes provide the RNA-binding protein RbFox with extraordinary sequence specificity”", "binders": {"B1": {"name": "GGCUGGU (DNA:RNA)", "RNA": "GGGAGACCGGAAUUCAGAUUGUCCGGCUGGUUUAAAUCCCGUCGUAGCCACCA", "DNA 1": "CAATCTGAATTCCGGTCTCCC", "DNA 2": "TGGTGGCTACGACGGGATT"}, "B2": {"name": "GAAGAAG (DNA:RNA)", "RNA": "B1 RNA with G26A, C27A, U28G, G29A, G30A, U31G", "DNA 1": "CAATCTGAATTCCGGTCTCCC", "DNA 2": "TGGTGGCTACGACGGGATT"}, "B3": {"name": "CACGUCA (DNA:RNA)", "RNA": "B1 RNA with G25C, G26A, U28G, G29U, G30C, U31A", "DNA 1": "CAATCTGAATTCCGGTCTCCC", "DNA 2": "TGGTGGCTACGACGGGATT"}, "B4": {"name": "CCUUCGA (DNA:RNA)", "RNA": "B1 RNA with G25C, G26C, C27U, G29C, U31A", "DNA 1": "CAATCTGAATTCCGGTCTCCC", "DNA 2": "TGGTGGCTACGACGGGATT"}, "B5": {"name": "GUGCUCC (DNA:RNA)", "RNA": "B1 RNA with G26U, C27G, U28C, G29U, G30C, U31C", "DNA 1": "CAATCTGAATTCCGGTCTCCC", "DNA 2": "TGGTGGCTACGACGGGATT"}, "B6": {"name": "CCUGGUG (DNA:RNA)", "RNA": "B1 RNA with G25C, G26C, C27U, U28G, G30U, U31G", "DNA 1": "CAATCTGAATTCCGGTCTCCC", "DNA 2": "TGGTGGCTACGACGGGATT"}, "B7": {"name": "UGGGGGG (DNA:RNA)", "RNA": "B1 RNA with G25U, C27G, U28G, U31G", "DNA 1": "CAATCTGAATTCCGGTCTCCC", "DNA 2": "TGGTGGCTACGACGGGATT"}, "B8": {"name": "UGGGGUG (DNA:RNA)", "RNA": "B1 RNA with G25U, C27G, U28G, G30U, U31G", "DNA 1": "CAATCTGAATTCCGGTCTCCC", "DNA 2": "TGGTGGCTACGACGGGATT"}, "B9": {"name": "UGGGUCG (DNA:RNA)", "RNA": "B1 RNA with G25U, C27G, U28G, G29U, G30C, U31G", "DNA 1": "CAATCTGAATTCCGGTCTCCC", "DNA 2": "TGGTGGCTACGACGGGATT"}, "B10": {"name": "UGGUCCG (DNA:RNA)", "RNA": "B1 RNA with G25U, C27G, G29C, G30C, U31G", "DNA 1": "CAATCTGAATTCCGGTCTCCC", "DNA 2": "TGGTGGCTACGACGGGATT"}, "B11": {"name": "UGGGUUG (DNA:RNA)", "RNA": "B1 RNA with G25U, C27G, U28G, G29U, G30U, U31G", "DNA 1": "CAATCTGAATTCCGGTCTCCC", "DNA 2": "TGGTGGCTACGACGGGATT"}, "B12": {"name": "UGUGGUG (DNA:RNA)", "RNA": "B1 RNA with G25U, C27U, U28G, G30U, U31G", "DNA 1": "CAATCTGAATTCCGGTCTCCC", "DNA 2": "TGGTGGCTACGACGGGATT"}, "B13": {"name": "CUGGGUG (DNA:RNA)", "RNA": "B1 RNA with G25C, G26U, C27G, U28G, G30U, U31G", "DNA 1": "CAATCTGAATTCCGGTCTCCC", "DNA 2": "TGGTGGCTACGACGGGATT"}, "B14": {"name": "UGGGUCC (DNA:RNA)", "RNA": "B1 RNA with G25U, C27G, U28G, G29U, G30C, U31C", "DNA 1": "CAATCTGAATTCCGGTCTCCC", "DNA 2": "TGGTGGCTACGACGGGATT"}, "B15": {"name": "UGUUGGG (DNA:RNA)", "RNA": "B1 RNA with G25U, C27U, U31G", "DNA 1": "CAATCTGAATTCCGGTCTCCC", "DNA 2": "TGGTGGCTACGACGGGATT"}, "B16": {"name": "UGGGUGU (DNA:RNA)", "RNA": "B1 RNA with G25U, C27G, U28G, G29U", "DNA 1": "CAATCTGAATTCCGGTCTCCC", "DNA 2": "TGGTGGCTACGACGGGATT"}, "B17": {"name": "UGGUGUG (DNA:RNA)", "RNA": "B1 RNA with G25U, C27G, G30U, U31G", "DNA 1": "CAATCTGAATTCCGGTCTCCC", "DNA 2": "TGGTGGCTACGACGGGATT"}, "B18": {"name": "GGUUCAA (DNA:RNA)", "RNA": "B1 RNA with C27U, G29C, G30A, U31A", "DNA 1": "CAATCTGAATTCCGGTCTCCC", "DNA 2": "TGGTGGCTACGACGGGATT"}, "B19": {"name": "CCGCUAC (DNA:RNA)", "RNA": "GGGAGACCGGAAUUCAGAUUGUCCCCGCUACUUAAAUCCCGUCGUAGCCACCA", "DNA 1": "CAATCTGAATTCCGGTCTCCC", "DNA 2": "TGGTGGCTACGACGGGATT"}, "B20": {"name": "UGUACUC (DNA:RNA)", "RNA": "B19 RNA with C25U, C26G, G27U, C28A, U29C, A30U", "DNA 1": "CAATCTGAATTCCGGTCTCCC", "DNA 2": "TGGTGGCTACGACGGGATT"}}, "note": "Residue numbers refer to the chain shown, from its start. In all, about 16,000 sequences were measured (“ka relative to ugcaugu”: median about 0.096, highest 2% from about 0.35 on). The sample as a whole holds a higher share of the highest values than the screen did."}
{"target": "T1, RBFOX1 RRM RbFoxmut (Fox-RRM*) (Homo sapiens, UniProt Q9NWB1 109-208, R118D;E147R;N151S;E152T)", "T1 sequence": "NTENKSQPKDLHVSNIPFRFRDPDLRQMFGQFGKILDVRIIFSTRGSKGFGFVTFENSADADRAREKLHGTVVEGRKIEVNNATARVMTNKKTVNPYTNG", "experiment": "EMSA; HiTS-Eq, 1 nM pool, 10 min; buffer printed only for the single-RNA assays: 10 mM Tris pH 7.5, 150 mM NaCl, 3.4 mM EDTA, 0.001% NP-40, 30 C", "details": "tags: His6 N-terminal (pET28a); label: 5' 32P", "summary_of_the_method": "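Purified wild-type or mutant RbFox RRM at increasing concentrations was equilibrated with 1 nM of 5′-radiolabelled RNA carrying 7 randomized nucleotides for 10 min in 50 µL. Unbound RNA was separated by 8% native PAGE and sequenced. Relative association constants came from read-count changes of each RNA species compared with the control reaction, normalised to the cognate motif.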"}
{"binder": "B1", "binding signal": "0.14 KA relative to UGCAUGU"}
{"binder": "B2", "binding signal": "0.0975 KA relative to UGCAUGU"}
{"binder": "B3", "binding signal": "0.124 KA relative to UGCAUGU"}
{"binder": "B4", "binding signal": "0.0928 KA relative to UGCAUGU"}
{"binder": "B5", "binding signal": "0.0573 KA relative to UGCAUGU"}
{"binder": "B6", "binding signal": "0.109 KA relative to UGCAUGU"}
{"binder": "B7", "binding signal": "0.0903 KA relative to UGCAUGU"}
{"binder": "B8", "binding signal": "0.38 KA relative to UGCAUGU"}
{"binder": "B9", "binding signal": "0.375 KA relative to UGCAUGU"}
{"binder": "B10", "binding signal": "0.265 KA relative to UGCAUGU"}
{"binder": "B11", "binding signal": "0.947 KA relative to UGCAUGU"}
{"binder": "B12", "binding signal": "0.273 KA relative to UGCAUGU"}
{"binder": "B13", "binding signal": "0.347 KA relative to UGCAUGU"}
{"binder": "B14", "binding signal": "0.149 KA relative to UGCAUGU"}
{"binder": "B15", "binding signal": "0.0997 KA relative to UGCAUGU"}
{"binder": "B16", "binding signal": "0.305 KA relative to UGCAUGU"}
{"binder": "B17", "binding signal": "0.498 KA relative to UGCAUGU"}
{"binder": "B18", "binding signal": "0.0825 KA relative to UGCAUGU"}
{"binder": "B19", "binding signal": "0.129 KA relative to UGCAUGU"}
{"binder": "B20", "binding signal": "0.0695 KA relative to UGCAUGU"}
